Laboratory results as given in article PMC4552634, “A New Set of Chemical Starting Points with Plasmodium falciparum Transmission-Blocking Potential for Antimalarial Drug Discovery” (PLoS ONE, 2015).
Where two headings read alike, the source gives them in different places. Among all 13,000 compounds or so, about 3,200 (25%) showed an effect of 50% or more. The list shows a part of the results.

System: P. falciparum stage V gametocytes
Set-up: BacTiter-Glo ATP luminescence viability of purified stage V gametocytes in 384-well plates, per cent inhibition versus DMSO
Conditions: 48 h, 5 µM, inhibitor

| Structure (SMILES) | % Inhibition [%] | % Inhibition (% Inhibition) [%] |
| --- | --- | --- |
| CCN1CCC(N(Cc2ccc(-c3ccc(C(F)(F)F)cc3)cc2)C(=O)Cn2c(CCc3cccc(F)c3F)cc(=O)c3ccccc32)CC1 [TCMDC-141119] | 110.1 | – |
| CCN1CCN(c2cc(C)c3cc(NC(=O)c4cccc(Cl)c4)ccc3n2)CC1 [TCMDC-125580] | 30.18 | – |
| CCCCc1ccc(S(=O)(=O)Nc2ccc3c(c2)CCN(Cc2c[nH]c4cnccc24)CC3)cc1 [TCMDC-136797] | -5.765 | – |
| Cc1ccc(F)c(OCC2CCCN(c3ccc(C(=O)NC4CC4)cn3)C2)c1 (centres unmarked) [TCMDC-134035] | 18.85 | – |
| Cc1ccc(NC(=O)c2ccc(CN3CCCN(CC4CCCCC4)CC3)cc2)cc1 [TCMDC-136397] | -64.33 | – |
| Brc1cccc(Nc2nccc(Nc3ccc(Oc4ccccc4)cc3)n2)c1 [TCMDC-138559] | 9.5 | – |
| COC(=O)c1ccc(CC(C)NCC(O)c2cccc(C(F)(F)F)c2)cc1 (centres unmarked) [TCMDC-131435] | – | 22.12 |
| COc1ccc(N2CCN(CCCC/C=C/c3ccc(NC(=O)c4cc(Cl)cc(Cl)c4)cc3)CC2)c(OC)c1 [TCMDC-138219] | 10.07 | – |
| COc1ccc(NC(=O)[C@H](Cc2ccccc2)Nc2cc(C)nc(Nc3ccccc3)n2)cc1 [TCMDC-134733] | -3.042 | – |
| COc1ccc2ncc(F)c(CCN3CCC(NCc4cc(Br)c5c(c4)OCCO5)CC3)c2n1 [TCMDC-136211] | 30.05 | – |
| Cc1cccc(C(=O)Nc2ccnc(N(C)CCCN(C)Cc3cccc(O)c3)c2)c1 [TCMDC-134953] | -14.35 | – |
| CCN(CC)C(=NCCCCCCN=C(NC(=N)c1ccc(Cl)cc1)N(CC)CC)NC(=N)c1ccc(Cl)cc1 [TCMDC-131806] | 117.9 | – |
| CN(C)S(=O)(=O)c1ccc(N2C(=O)C3C(C2=O)C2(c4ccccc4)C(=O)C3(c3ccccc3)C(c3ccccc3)=C2c2ccccc2)cc1 (centres unmarked) [TCMDC-132095] | -66.42 | – |
| COc1c(C2CCN(CCCCNC(=O)c3ccc(-c4ccc(NC(=O)C(F)(F)F)cc4)cc3)CC2)ccc2c1CCCC2 [TCMDC-134380] | 96.81 | – |
| Clc1ccc2nnc(-c3c(Cl)cccc3Cl)n2n1 [TCMDC-124489] | 23.9 | – |
| Nc1nc(N)c2c(CCc3ccc(Cl)c(Cl)c3)cccc2n1 [TCMDC-141976] | -2.303 | – |
| Cc1c(Cl)cccc1S(=O)(=O)Nc1ccc(CCN2CCC(N)CC2)cc1 [TCMDC-134083] | 99.61 | – |
| Cc1cc(N2CCCC2)nc(/N=C(\N)Nc2cccc(C(F)(F)F)c2)n1 [TCMDC-138509] | 20.83 | – |
| Cc1cccc2nc(-c3ccc(-c4cccc(CN5CCCC(O)C5)c4)s3)[nH]c12.O=C(O)C(F)(F)F (centres unmarked) [TCMDC-133834] | -3.04 | – |
| O=C(c1ccc(-c2ccccn2)s1)N1CCc2cc3nccc(N4CCN5CCC[C@H]5C4)c3cc21 [TCMDC-140047] | 34.48 | – |
| Cc1nc(C)c(CC(=O)Nc2ccc(-c3cccc(-c4nc5ccc(C(F)(F)F)cc5[nH]4)c3)cc2)s1 [TCMDC-136996] | -50.06 | – |

| Structure (SMILES) | % Inhibition [%] | % Inhibition (% Inhibition) [%] |
| --- | --- | --- |
| NC(N)=Nc1nc(-c2cc(NC(=O)C(F)(F)F)cc([N+](=O)[O-])c2)cs1 [TCMDC-137440] | -35.18 | – |
| Nc1cccc(CNCc2cccc(-c3cccc(-c4nc5ccccc5[nH]4)c3)c2)c1 [TCMDC-132942] | -10.95 | – |
| Cc1ccccc1C1CCN(C2CCC(NC(=O)c3ccc(-c4ccccn4)s3)CC2)CC1 (centres unmarked) [TCMDC-134106] | -14.35 | – |
| Nn1c(=O)oc2ccc(Cl)cc2c1=O [TCMDC-125519] | 8.283 | – |
| CCN(CCCN1CCCC1)c1cc(C)nc(Nc2ccc(Cl)cc2)n1 [TCMDC-137224] | 44.32 | – |
| Cc1ccc(Nc2nc(-c3ccccn3)cs2)nc1 [TCMDC-125854] | 98.08 | – |
| CCNc1cc(C(=O)N[C@@H](Cc2ccccc2)[C@H](O)CNCCC(C)c2ccccc2)cc(N2CCCC2=O)c1 (some centres unmarked) [TCMDC-141683] | 6.791 | – |
| CN1CCN(c2cc(NC(=O)Nc3cccc(Cl)c3Cl)ccc2Cl)CC1 [TCMDC-139114] | -11.69 | – |
| COc1ccc(CCNC(=O)c2ccc(-n3cc(NC(=O)c4cccnc4)cn3)cc2)cc1OC [TCMDC-124665] | 38.46 | – |
| Cc1cc(N(C)CCCN2CCCCC2)nc(Nc2ccc(Cl)cc2)n1 [TCMDC-137485] | 86.59 | – |
| CC(C)C(C(=O)Nc1ccc(S(=O)(=O)N(C)C)cc1)c1ccc(Cl)cc1 (stereo not drawn) [TCMDC-125113] | 56.45 | – |
| O=C(Nc1ccc(N2CCCN(Cc3cccc(F)c3)CC2)cc1)c1cccs1 [TCMDC-135012] | -8.127 | – |
| CCCc1c(C(=O)Nc2ccc3c(c2)CCN(C2CCC2)CC3)cnn1-c1ccc(Cl)cc1 [TCMDC-136081] | 40.23 | – |
| Cc1cccc2[nH]c(-c3cccc(-c4cccc(NC(=O)Nc5ccc(F)c(F)c5F)c4)c3)nc12 [TCMDC-133227] | -33.06 | – |
| O=C(/C=C/c1ccc(Cl)c(Cl)c1)NC1CCC(CN2CCC(c3c[nH]c4ccncc34)CC2)CC1 (centres unmarked) [TCMDC-140109] | 103.5 | – |
| O=C(Nc1ccc(Cn2ncc(N3CCCNCC3)c(Cl)c2=O)cc1)Nc1ccc(F)cc1[N+](=O)[O-] [TCMDC-141926] | -31.19 | – |
| COc1cc(C(=O)NC2CCN(Cc3ccccc3)CC2)ccc1-c1nc2cc(Cl)c(Cl)cc2[nH]1 [TCMDC-140078] | -56.44 | – |
| O=S(=O)(NCCN1CCCC1)c1ccc(-c2ccccc2CNC2Cc3ccccc3C2)cc1 [TCMDC-132210] | 61.07 | – |
| Cc1cc(OCCN2CCCCC2)ccc1NC(=O)c1cccc2c(=O)n(Cc3ccc(Cl)cc3)cnc12 [TCMDC-136727] | 103.4 | – |
| CC(=O)Oc1cc(C(=O)Nc2ccc(Cl)cc2)cc2ccccc12 [TCMDC-123708] | 7.424 | – |
